13 molecules from PubChem BioAssay (NCI) can be followed below.

About 83,000 compounds went through this panel and 20% of them were active in at least one assay; those are over-represented in the sample as a whole.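 A percent growth of 40 corresponds to 60% growth inhibition; 0 means no net growth; -100 means all cells died. Active threshold: below 10.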 Unmarked numbers belong to inactive results. Calls of active or inactive are those of the source.

Some test systems named below: HT29 colon; SNB-75 CNS; U251 CNS; PC-3 prostate; SK-MEL-5 melanoma; UACC-62 melanoma; LOX IMVI melanoma; SNB-19 CNS; SK-MEL-28 melanoma.
Holding throughout (assay): NCI-60 one-dose screen, 48 h (100 = growth as untreated, 0 = no growth, -100 = all killed)
In a further test the test system is HCT-15 colon. The settings on record: 10 µM unless noted.

For the molecule `COc1nc(N)ncc1-c1ccc2ncnc(N3CCc4cc(F)c(Cl)cc43)c2c1`, the growth was 23.7% with HCT-15 colon; 36.7% with HT29 colon (10 µM unless noted); -52.7% (active) in the test with SNB-75 CNS (10 µM unless noted); -44.9% (active) with U251 CNS (10 µM unless noted); 66.3% with PC-3 prostate (10 µM unless noted); 57.5% in the test on SK-MEL-5 melanoma (10 µM unless noted). The growth in the test on UACC-62 melanoma (10 µM unless noted) is 50%; with LOX IMVI melanoma (10 µM unless noted), 14.5%.

With `O=C1NC(=S)/C(=C/c2cn(-c3ccccc3)nc2-c2ccccc2)S1`, the growth in the test on HCT-15 colon was 20%; in the test with HT29 colon (10 µM unless noted) it was 22.9%; in the test on SNB-75 CNS (10 µM unless noted), 80.7%; in the test with SNB-19 CNS (10 µM unless noted) it was 14.3%; in the test with PC-3 prostate (10 µM unless noted), 34.9%; with SK-MEL-5 melanoma (10 µM unless noted) it was -42.3% (active). The results for the growth with UACC-62 melanoma (10 µM unless noted), in the test on LOX IMVI melanoma (10 µM unless noted) and in the test on SK-MEL-28 melanoma (10 µM unless noted) were 6.83% (active), 28.9% and 20.5%, respectively.

`CN(C)c1ccc(/C=C/c2n(Cc3ccc4ccccc4c3)c3ccccc3[n+]2Cc2ccc3ccccc3c2)cc1`: the growth was -84.4% (active) with HCT-15 colon; -31.6% (active) with HT29 colon (10 µM unless noted); -84.3% (active) in the test with SNB-75 CNS (10 µM unless noted); -92.5% (active) in the test on SNB-19 CNS (10 µM unless noted); -50.9% (active) in the test on PC-3 prostate (10 µM unless noted); -92.2% (active) in the test on SK-MEL-5 melanoma (10 µM unless noted). The growth is -93.3% (active) in the test on UACC-62 melanoma (10 µM unless noted), -95.7% (active) with LOX IMVI melanoma (10 µM unless noted) and -76% (active) in the test with SK-MEL-28 melanoma (10 µM unless noted).

For `COc1ccccc1/C=C/c1cccc(NC(=S)NCCCCN(C)C)c1`, the growth in the test on HCT-15 colon is -100% (active); in the test on HT29 colon (10 µM unless noted), -59% (active); with SNB-75 CNS (10 µM unless noted), -80.1% (active); in the test with SNB-19 CNS (10 µM unless noted), -84.1% (active); in the test with PC-3 prostate (10 µM unless noted), -46.9% (active); with SK-MEL-5 melanoma (10 µM unless noted), -97% (active). Moreover, the values for the growth with UACC-62 melanoma (10 µM unless noted), in the test on LOX IMVI melanoma (10 µM unless noted) and in the test with SK-MEL-28 melanoma (10 µM unless noted) were -98.5% (active), -98.4% (active) and -98.8% (active), respectively.

In the case of `COc1ccc2[nH]c(O)c(N=Nc3nc(-c4ccc(C#N)cc4)cs3)c2c1`, the growth in the test on HCT-15 colon is 68%; in the test with HT29 colon (10 µM unless noted), 79.1%; with SNB-75 CNS (10 µM unless noted) it was -3.1% (active); in the test on U251 CNS (10 µM unless noted) it was 15.2%; in the test with PC-3 prostate (10 µM unless noted) it was 85.7%; with SK-MEL-5 melanoma (10 µM unless noted) it was 53.7%. For the same molecule, the growth in the test with LOX IMVI melanoma (10 µM unless noted) was 37.6%; with SK-MEL-28 melanoma (10 µM unless noted), 68.9%.

Regarding `COc1cc(/C=N/NC(=O)c2ccc(OCc3nc4ccc(Cl)cc4[nH]3)cc2)cc(OC)c1OC`, the growth in the test on HCT-15 colon is 37.4%; in the test on HT29 colon (10 µM unless noted), 21.4%; in the test with SNB-75 CNS (10 µM unless noted), 123%; in the test with U251 CNS (10 µM unless noted) it was 52.8%; in the test on PC-3 prostate (10 µM unless noted), 35.5%; with SK-MEL-5 melanoma (10 µM unless noted), -19.9% (active). Moreover, the results for the growth with UACC-62 melanoma (10 µM unless noted), in the test on LOX IMVI melanoma (10 µM unless noted) and in the test on SK-MEL-28 melanoma (10 µM unless noted) were 16.7%, 26% and 32.4%, respectively.

In the case of `COc1cccc(C(N)=Nc2ccc(OCCCCCCCCn3cncn3)cc2)c1`, the growth was 11.7% in the test on HCT-15 colon; 60.8% with SNB-75 CNS (10 µM unless noted); 37.7% in the test with PC-3 prostate (10 µM unless noted); 27.4% in the test with UACC-62 melanoma (10 µM unless noted); 20% in the test with LOX IMVI melanoma (10 µM unless noted); 55.3% in the test on SK-MEL-28 melanoma (10 µM unless noted).

As to `Nc1ccc(-c2ccc3ncnc(N4CCc5cc(F)c(Cl)cc54)c3c2)cn1`, the growth with HCT-15 colon is 24.8%; in the test with HT29 colon (10 µM unless noted), 25.9%; in the test on SNB-75 CNS (10 µM unless noted), -4.49% (active); in the test with U251 CNS (10 µM unless noted), 43.8%; with PC-3 prostate (10 µM unless noted), 19%; with SK-MEL-5 melanoma (10 µM unless noted), 16.6%. The growth in the test with UACC-62 melanoma (10 µM unless noted) is 15%; with LOX IMVI melanoma (10 µM unless noted), 18.7%; in the test on SK-MEL-28 melanoma (10 µM unless noted), 41.4%.

Take `CN1CCc2c(sc3ncnc(N/N=C/c4cccc(Cl)c4Cl)c23)C1`: the growth is -14.5% (active) in the test with HCT-15 colon; -12.7% (active) with HT29 colon (10 µM unless noted); 76.3% with SNB-75 CNS (10 µM unless noted); -96.3% (active) in the test on U251 CNS (10 µM unless noted); 96% in the test with PC-3 prostate (10 µM unless noted); 80.7% with SK-MEL-5 melanoma (10 µM unless noted). Further, the results for the growth in the test with UACC-62 melanoma (10 µM unless noted), in the test on LOX IMVI melanoma (10 µM unless noted) and in the test with SK-MEL-28 melanoma (10 µM unless noted) were 92.5%, -82.5% (active) and 103%, respectively.

For the molecule `CC/C(=C(\c1ccc(O)cc1)c1ccc(OCCN(C)C(=O)COCCNC(=O)Cc2ccc3c(c2)CN([C@@H]2CCC(=O)NC2=O)C3=O)cc1)c1ccccc1`, the growth with HT29 colon (1 µM) was 110%; in the test on HT29 colon (10 µM) it was 80.1%; with SNB-75 CNS (1 µM) it was 44.9%; in the test on SNB-75 CNS (10 µM), 4.63% (active); in the test with SNB-19 CNS (1 µM), 64.8%; in the test on SNB-19 CNS (10 µM), 49.8%. In addition, the growth was 97.4% in the test with U251 CNS (1 µM); 80% with U251 CNS (10 µM); 26.7% with PC-3 prostate (1 µM); 18.7% in the test on PC-3 prostate (10 µM); 83.7% in the test with SK-MEL-5 melanoma (1 µM); 31.8% with SK-MEL-5 melanoma (10 µM). Also, the growth in the test with UACC-62 melanoma (1 µM) was 93.4%; in the test on UACC-62 melanoma (10 µM), 77.8%; in the test on LOX IMVI melanoma (1 µM) it was 101%; in the test with LOX IMVI melanoma (10 µM), 90.4%; with SK-MEL-28 melanoma (1 µM), 90.4%; in the test with SK-MEL-28 melanoma (10 µM), 57%.

For the molecule `NC(=Nc1ccc(OCCCCCCCCn2cnnn2)cc1)c1ccccc1`, the growth in the test on HCT-15 colon is 14.6%; with SNB-75 CNS (10 µM unless noted), 45.4%; in the test on SNB-19 CNS (10 µM unless noted) it was 20.8%; with PC-3 prostate (10 µM unless noted), 36.2%; with UACC-62 melanoma (10 µM unless noted), 28.3%; in the test on LOX IMVI melanoma (10 µM unless noted), 23%. Also, the growth in the test on SK-MEL-28 melanoma (10 µM unless noted) was 65.1%.

As for `CCCCC[C@@H]1C/C=C(\C)[C@@H](O)C(C)(C)C(=O)[C@@H](C)/C=C(\C)[C@@H]2C[C@H](O)C[C@](O)(CC(=O)O1)O2`, the growth was 38.4% in the test on HCT-15 colon; 50.4% in the test with HT29 colon (10 µM unless noted); 32.9% in the test with SNB-75 CNS (10 µM unless noted); 61.2% in the test on U251 CNS (10 µM unless noted); 21.4% in the test with PC-3 prostate (10 µM unless noted); -17.6% (active) in the test with SK-MEL-5 melanoma (10 µM unless noted). The growth in the test with UACC-62 melanoma (10 µM unless noted) is 55.8%; in the test with LOX IMVI melanoma (10 µM unless noted) it was 50.9%; with SK-MEL-28 melanoma (10 µM unless noted), 76.3%.

For `O=C(Cn1c(/C=C/c2ccc([N+](=O)[O-])cc2)nc2ccccc2c1=O)Nc1ccccc1`, the growth with HCT-15 colon was 85.8%; in the test on HT29 colon (10 µM unless noted), 45.8%; in the test on SNB-75 CNS (10 µM unless noted), 38.5%; in the test with U251 CNS (10 µM unless noted) it was 69.4%; in the test on PC-3 prostate (10 µM unless noted) it was 85.1%; with SK-MEL-5 melanoma (10 µM unless noted), 82.6%. In addition, the growth in the test with UACC-62 melanoma (10 µM unless noted) is 69.6%; in the test on LOX IMVI melanoma (10 µM unless noted), 58.4%; with SK-MEL-28 melanoma (10 µM unless noted), 76.1%.
